Counter-ions that a name gives are not always drawn.
Experiments:
Experiment in all cases: Euclidean distance of Cell Painting phenotypic profile (signed KS, 77 features) to DMSO centroid (dimensionless distance); 5 or 10 uM (library dependent); higher = stronger phenotypic change vs DMSO (phenoactivity)
Settings in all cases: 48 h
786-O = test system: 786-O
Summary of the method: (§1)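 Library compounds were applied at 10 or 5 uM, depending on the library, with 0.1% DMSO final, for 48 h to five cancer lines and a healthy fibroblast line. After staining, cells were imaged confocally at 20X across 9 fields per well, and Harmony extracted 77 features, each scored as a signed Kolmogorov-Smirnov statistic against vehicle wells on the same plate. Phenoactivity is the Euclidean distance between each profile and the median vehicle profile, with profiles first plate-position corrected, correlation-weighted and averaged over replicates at the top dose.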

A549 = test system: A549
Summary of the method: as §1

DU145 = test system: DU145
Summary of the method: as §1

FB = test system: FB
Summary of the method: as §1

HEPG2 = test system: HEPG2
Summary of the method: as §1

OVCAR4 = test system: OVCAR4
Summary of the method: as §1

SMILES	Euclidean distance (786-O)	Euclidean distance (A549)	Euclidean distance (DU145)	Euclidean distance (FB)	Euclidean distance (HEPG2)	Euclidean distance (OVCAR4)
CCCCCOc1ccccc1/C(=C\SC)n1ccnc1 [Neticonazole Hydrochloride]	1.28	1.44	0.848	0.825	1.31	1.05
CC(C)(c1ccc(O)cc1)c1ccc(O)cc1 [Bisphenol A]	0.955	1.21	0.773	0.78	0.694	0.934
Oc1ccc(C2CNCCc3c2cc(O)c(O)c3Cl)cc1 (stereo not drawn) [Fenoldopam mesylate]	1.43	1.07	0.768	0.976	1.19	0.867
C[C@@H]1CC(=O)NN=C1c1ccc(NN=C(C#N)C#N)cc1 [Levosimendan]	1.83	0.486	1.3	1.44	0.487	0.625
Cc1ccc(C(=O)Nc2ccc(CN3CCN(C)CC3)c(C(F)(F)F)c2)cc1C#Cc1cnc2cccnn12	4.62	4.2	6.75	1.08	4.93	4.29
Cl.NCCCC[C@H](N)C(=O)O [L-Lysine hydrochloride]	0.954	1.04	0.836	0.872	1.27	0.646
O=c1ccc2cc(O)c(O)cc2o1 [Esculetin]	1.31	0.797	1.69	0.959	1.2	0.988
O=[N+]([O-])c1ccc(O)c2ncccc12 [Nitroxoline]	2.71	2.74	1.76	1.94	1.71	2.24
CC(=O)OCC(=O)NCCCOc1cccc(CN2CCCCC2)c1 [Roxatidine Acetate HCl]	1.32	0.853	0.769	0.72	0.711	0.763
CN1[C@@H]2CC[C@H]1C[C@@H](OC(=O)c1c[nH]c3ccccc13)C2 [Tropisetron]	1.17	1.76	1.05	1.46	1.1	1.17
CC(C)(C)c1cnc(CSc2cnc(NC(=O)C3CCNCC3)s2)o1	2.67	3.69	2.93	3.38	2.81	3.27
CC(C)(C(=O)O)c1ccc(C(O)CCCN2CCC(C(O)(c3ccccc3)c3ccccc3)CC2)cc1 (stereo not drawn) [Fexofenadine HCl]	1.52	0.838	0.779	0.629	0.305	1.91
CC#C[C@]1(O)CC[C@H]2[C@@H]3CCC4=CC(=O)CCC4=C3[C@@H](c3ccc(N(C)C)cc3)C[C@@]21C [Mifepristone]	1.22	1.62	1.48	1.13	1.01	1.14
O=C(NC(Cc1cc(=O)[nH]c2ccccc12)C(=O)O)c1ccc(Cl)cc1 (stereo not drawn) [Rebamipide]	1.17	1.17	1.29	0.77	1.97	1.06
Nc1nc(Nc2ccc(S(N)(=O)=O)cc2)nn1C(=O)c1c(F)cccc1F	1.27	1.64	1.5	0.817	1.7	1.05
COC(=O)N[C@H](C(=O)N1CCC[C@H]1C(=O)Nc1ccc([C@@H]2CC[C@@H](c3ccc(NC(=O)[C@@H]4CCCN4C(=O)[C@@H](NC(=O)OC)C(C)C)cc3)N2c2ccc(C(C)(C)C)cc2)cc1)C(C)C [Ombitasvir (ABT-267)]	1.9	1.76	1.29	1.1	1.24	1.26
CCCC(=O)OCOC(=O)C1=C(C)NC(C)=C(C(=O)OC)C1c1cccc(Cl)c1Cl (stereo not drawn) [Clevidipine Butyrate]	1.64	0.675	1.47	0.951	2.16	1.78
CCN(CC)CCOC(=O)c1ccc(N)cc1 [Procaine]	0.916	0.935	0.941	1.08	1.37	0.75
O=C1NC(=O)/C(=C/c2ccc3c(c2)OC(F)(F)O3)S1	1.35	1.7	1.51	1.44	1.13	0.892
CN1CCN(c2cc3c(cc2F)c(=O)c(C(=O)O)cn3-c2ccc(F)cc2)CC1 [Difloxacin hydrochloride]	1.51	0.685	0.906	1.1	0.824	1.17
Cc1ccc2c(c1)C(=O)C1(O)CCN(c3ccccc3)C1=N2 (single isomer, unassigned; (-)) [(-)-Blebbistatin]	1.29	1.46	1.36	1.03	1.13	1.46
C=C1CC[C@@H]2[C@](C)(CO)[C@H](O)CC[C@@]2(C)[C@H]1C/C=C1\C=COC1=O [Dehydroandrographolide]	1	0.867	0.554	0.87	0.517	1.29
COc1ccc2c3c1O[C@H]1C[C@@H](O)C=C[C@@]31CCN(C)C2 [Galanthamine]	0.802	1.14	0.605	0.959	0.423	0.852
